# KLF5 inhibitor: kruppel-like factor 5 inhibition; DLD-1 KLF5 promoter-luciferase reporter, luminescence; inhibition, % at 5 µM; 290,000 tested, 0.23% active; AID 1700;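 active = inhibition above a per-plate limit of that plate's mean compound inhibition plus 3 SD, cut at about 60% in these data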;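 also: 0% = DMSO wells and 100% = LY294002 at 200 µM; higher means less KLF5 promoter-driven luciferase light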
# IEC-6 tox: counter-screen for KLF5 inhibitors: cytotoxicity in IEC-6 cells; IEC-6 cytotoxicity, luminescence viability; inhibition, % at 5 µM; 290,000 tested, 0.78% active; AID 1825; in the data active = inhibition above about 22%;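 also: 0% = plate median of test compound wells and 100% = cytotoxic reference compound wells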
# SKKanGAS inh: blocks kanamycin growth of S. pyogenes SKKanGAS strain; inhibition, % at 7.5 µM; AID 1662; 300,000 tested, 1.3% active; BacTiter-Glo, 6 h;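 active = mean replicate score, as percent of positive control median, at least 50; inconclusive = mean below 50 but one replicate at or above 50; inactive = mean and every replicate below 50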;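 also: strain carries kanamycin resistance gene driven by streptokinase promoter and grows in 40 µg/ml kanamycin; loss of luminescence reflects streptokinase promoter inhibition or plain growth inhibition; 0% = median of DMSO wells and 100% = positive control at its reference dose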
# aSyn 5UTR inh: MLPCN primary screen, SNCA 5' untranslated region. alpha-synuclein 5'UTR reporter, inhibitor activity. inhibition, % (tested at 7.5 µM). 300,000 tested, 0.82% active. AID 1813; in the data active = inhibition above about 60%; inconclusive = no clear call, values can overlap the other calls;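 also: H4 neuroglioblastoma cells stably carrying SNCA 5'UTR luciferase fusion; 0% = DMSO wells and 100% = positive control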
# CSC inhib: blocks cancer stem cells. AID 2717. inhibition, % at 7.5 µM. 300,000 tested, 1.1% active. cancer stem cell-like cells viability, luminescence; in the data active = inhibition above about 75%; inconclusive = no clear call, values can overlap the other calls; tested in HMLE shEcad cells
# Active calls of the source: *; u = inconclusive; x = no result given. An excerpt weighted towards active compounds, which were near 3% of everything screened.
SMILES,KLF5 inhibitor,IEC-6 tox,SKKanGAS inh,aSyn 5UTR inh,CSC inhib
Cc1ccc(-c2cc(C(=O)Nc3sc4c(c3C(=O)NCc3ccco3)CCC4)[nH]n2)c(O)c1,-31.9,-3.5,11.2,8.2,5.5
S=C(NCCc1ccccc1)N1CCc2ccccc2C1,-51.3,3.5,9.4,-100.9,11.0
Cc1cccc(C(=O)NC(=S)NNC(=O)c2ccccc2Cl)c1,-24.2,-4.2,85.7*,8.4,12.1
O=C(O)c1cc(-c2ccc(-c3c(-c4ccc5c(c4)OCO5)noc3-c3ccsc3)cc2)nc2ccccc12,-22.0,0.2,94.4*,-56.1,37.2
O=C(/C=C/c1ccccc1)NCCc1ccccc1,x,x,100.0*,-153.8,-0.8
O=[N+]([O-])c1ccc(/C=N/NC(=S)Nc2ccc(Cl)cc2Cl)s1,-13.1,-6.0,76.7*,50.6,123.7*
CCN1CCN(CCNC(=O)c2ccc3c(c2)N(Cc2ccc(F)cc2)C(=O)/C(=C/c2ccccc2)S3)CC1,-29.1,-1.8,22.5,27.1,103.2*
C/C(=N\N=C1\NC(=O)C(Cc2ccccc2)S1)c1ccccc1 (centres undefined),-18.7,1.8,-1.2,2.4,9.7
CCN(CC)S(=O)(=O)c1ccc(NC(=O)c2ccc(OCC3CCCO3)cc2)cc1 (centres undefined),x,x,x,x,0.6
N=C(N)SCc1nc2ccccc2c(=O)n1-c1ccccc1Cl,-18.3,-2.5,-1.0,-47.3,93.0*
C#CCOCCOCCOCCNc1nc(N2CCN(C(=O)CCCCCCCCCCNC(=O)[C@H](CCCCN)n3cc(CCO)nn3)CC2)nc(N2CCN(C(=O)CCCCCCCCCCNC(=O)[C@H](CCCN=C(N)N)n3cc(C[C@@H](C)CC)nn3)CC2)n1,x,x,x,x,134.5*
CC(C)(C)c1ccc2c(c1)OC(C(=O)N/N=C\c1ccc[nH]1)CO2 (centres undefined),-8.3,-2.2,-2.9,5.2,118.6*
O=c1[nH]c(CN2CCN(c3ccc(O)cc3)CC2)nc2scc(-c3ccc(Cl)cc3)c12,-7.6,20.4,31.0,25.4,104.8*
C#CCOCCOCCOCCNc1nc(N2CCN(C(=O)CCCCCCCCCCNC(=O)[C@@H](CCSC)n3cc(CCO)nn3)CC2)nc(N2CCN(C(=O)CCCCCCCCCCNC(=O)[C@H]([C@@H](C)CC)n3cc(CCCCN=C(N)N)nn3)CC2)n1,x,x,x,x,-17.6
CC(C)n1c(CN(C)Cc2ccccc2)nc2c1c(=O)n(C)c(=O)n2C,-22.3,8.8,7.7,64.3*,9.7
C[C@H](CO)N1C[C@H](C)[C@@H](CN(C)Cc2ccncc2)Oc2c(cccc2N(C)C)C1=O,x,x,x,x,-15.4
C[C@@H]1CC[C@]2(C(=O)O)CC[C@]3(C)C(=CCC4[C@@]5(C)CC[C@H](O)[C@@](C)(C(=O)O)C5CC[C@]43C)C2[C@]1(C)O (some centres undefined),x,x,x,x,-14.0
O=[N+]([O-])c1ccc(O)c(/C=N/Nc2nc3ccccc3[nH]2)c1,24.5,4.1,70.5*,46.5,101.8*
CCCn1c(NCc2ccccc2NS(=O)(=O)c2ccc(C)cc2)nc2ccccc21,7.5,3.7,13.7,27.2,75.0*
CC(C)(C)OC(=O)N[C@@H](Cc1ccccc1)c1nnc(SCC(N)=O)o1,-35.3,3.1,2.1,-14.4,-3.7
Cc1csc(SCC(=O)NCc2ccccc2)n1,-23.9,-4.6,-1.0,27.9,7.3
CCc1sc(N(C(=O)Cc2ccccc2)c2ccccc2F)nc1-c1ccc(C)cc1,-43.5,-4.1,36.5,2.3,30.6
CCCCCCCn1c2c(c(=N)c3ccccc31)CCC2,-12.1,33.6*,2.0,79.4*,39.8
CCN=C1S/C(=C\c2cc(OCC)c(O)cc2Br)C(=O)N1CC,-9.3,-0.5,19.7,21.3,63.9
Nc1[nH]n(-c2ccccc2)c(=O)c1N=Nc1ccc2c(c1)OCO2,-58.5,4.0,0.3,-204.6,112.9*
SMILES,KLF5 inhibitor,IEC-6 tox,SKKanGAS inh,aSyn 5UTR inh,CSC inhib
O=C(O)CN1C(=O)/C(=C\c2cc(Br)ccc2OCc2ccc(Cl)cc2)SC1=S,14.2,0.8,93.9*,-6.7,98.3*
CC(=O)c1ccc(N2CCN(c3ccc(S(=O)(=O)NCCCN(C)C)cc3[N+](=O)[O-])CC2)cc1,-18.7,5.9,-9.8,-16.1,81.5*
COc1ccc(C2=NOC(CNC(N)=S)C2)cc1 (centres undefined),-95.7,-2.1,51.2*,-8.7,-2.9
Cc1nn(-c2cccc(C(F)(F)F)c2)c(Cl)c1/C=N/Nc1cccc(C(=O)O)c1,-114.3,3.7,9.0,-108.2,25.1
CCc1ccc(-c2nc(CSCC(=O)NC3CC3)c(C)o2)cc1,41.5,-5.5,3.5,70.6*,-13.4
CC1CCCC(C)N1c1nnc(NC(=O)c2cc(-c3ccc(Br)cc3)on2)s1 (centres undefined),7.4,5.8,51.0*,7.8,64.3
CCC(=O)NC(c1ccco1)c1cc(Cl)c2ccccc2c1O (centres undefined),x,x,x,x,1.8
CN(Cc1ccc2nonc2c1)Cc1nc(CC2CC2)no1,9.6,-0.4,-4.1,-1.7,5.7
CCC(CC)NC(=O)c1oc2ccccc2c1COc1ccccc1,20.3,-9.8,51.9*,27.3,27.5
COc1ccc(S(=O)(=O)N2CCN(C(=O)CSC(=S)N3CCCC3)CC2)cc1,x,x,x,x,-11.9
COc1cc(C(=O)NNC(=S)NC(=O)c2ccc3c(c2)OCO3)cc(OC)c1OC,-2.5,6.2,76.7*,-7.7,56.8
Cc1ccc(-c2ccc(/C=N/O)o2)cc1[N+](=O)[O-],-22.8,-7.2,5.6,-66.1,5.6
O=Cc1c(-c2ccc(Cl)cc2)oc2ccc(O)cc12,x,x,-2.2,-118.2,x
CC(C)c1ccc(/C=C(\NC(=O)c2ccccc2)C(=O)NCCCN2CCOCC2)cc1,-23.8,0.5,-2.7,-24.6,5.5
Oc1ccc(Cl)cc1/C=C/c1ccc2cccc(O)c2n1,26.8,-3.6,-39.4,15.4,x
COc1ccc(S(=O)(=O)Nc2ccc(Cc3ccncc3)cc2)cc1OC,7.2,3.0,-1.3,17.4,-6.2
Fc1ccc(CO/N=C/C2=C(Cl)c3ccccc3CC2)cc1,0.0,0.1,79.0*,-60.1,2.0
CC(C)c1cc(C(C)C)c(S(=O)(=O)N2c3ccccc3[C@]3(Br)C[C@H]4C(=O)N[C@@H](Cc5ccccc5)C(=O)N4[C@H]23)c(C(C)C)c1,x,x,30.5,65.0*,x
CCOc1ccc(S(=O)(=O)c2cn(C)c3cc(OC)c(OC)cc3c2=O)cc1,-18.4,-5.8,-4.7,19.6,-23.4
CCOC(=O)C1=C(C)N=c2s/c(=C\c3ccc(O)c([N+](=O)[O-])c3)c(=O)n2C1c1ccccc1OC (centres undefined),-3.0,-11.9,57.8*,5.0,51.0
Cc1nc2c(C)cccn2c(=O)c1NC(=O)c1ccc2c(c1)OCO2,x,x,50.2*,-18.3,x
COc1ccc(NC(=S)NNC(=O)CNc2ccc(Cl)cc2)cc1,-24.6,2.0,x,3.9,17.2
COc1cc(OC)cc(-c2c(-c3cccs3)c3cc(-c4ccc(N(C)C)nc4)ccc3n2C)c1,x,x,x,x,86.5*
COc1ccccc1C(=O)NCCCNC(=O)c1cccnc1,4.1,-13.5,6.4,35.4,x
O=C(c1cc(-c2ccc(Cl)cc2Cl)on1)N1CCOCC1,-91.4,1.4,-17.6,79.8*,-9.4
O=C(CN(C(=O)CCC(=O)Nc1nccs1)c1ccc2c(c1)OCO2)NCc1ccccc1,-9.0,1.0,-2.5,-5.0,x
CC(C)(c1ccccc1)c1ccc(OCCCN2CCNCC2)cc1,-31.2,-5.0,-10.4,-42.4,79.9*
Cc1cc(C)c2c(CCl)cc(=O)oc2c1,-8.0,-7.3,-2.1,91.1*,45.0
COc1c(F)c(F)c(C(=O)O)c(Nc2ccc(C)cc2C)c1F,-19.1,-4.8,0.0,-3.0,-5.6
O=C(c1ccccc1NS(=O)(=O)c1ccc(F)cc1)N1CCOCC1,-12.1,1.5,-3.4,-4.0,-3.4

# Source: PubChem BioAssay (several laboratories)
